Over roughly 110,000 compounds, “z-score” has its median near -0.1; the highest 2% begin near 2. Only a selection was taken, and the highest values are over-represented in it overall. Active and inactive are the calls of the source.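 How the source made its calls: active means z-score in the third read window above 3 or below -3; inactive means the rest.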

Chain of Metabotropic glutamate receptor 8 (Rattus norvegicus) (P70579 whole entry, looked up): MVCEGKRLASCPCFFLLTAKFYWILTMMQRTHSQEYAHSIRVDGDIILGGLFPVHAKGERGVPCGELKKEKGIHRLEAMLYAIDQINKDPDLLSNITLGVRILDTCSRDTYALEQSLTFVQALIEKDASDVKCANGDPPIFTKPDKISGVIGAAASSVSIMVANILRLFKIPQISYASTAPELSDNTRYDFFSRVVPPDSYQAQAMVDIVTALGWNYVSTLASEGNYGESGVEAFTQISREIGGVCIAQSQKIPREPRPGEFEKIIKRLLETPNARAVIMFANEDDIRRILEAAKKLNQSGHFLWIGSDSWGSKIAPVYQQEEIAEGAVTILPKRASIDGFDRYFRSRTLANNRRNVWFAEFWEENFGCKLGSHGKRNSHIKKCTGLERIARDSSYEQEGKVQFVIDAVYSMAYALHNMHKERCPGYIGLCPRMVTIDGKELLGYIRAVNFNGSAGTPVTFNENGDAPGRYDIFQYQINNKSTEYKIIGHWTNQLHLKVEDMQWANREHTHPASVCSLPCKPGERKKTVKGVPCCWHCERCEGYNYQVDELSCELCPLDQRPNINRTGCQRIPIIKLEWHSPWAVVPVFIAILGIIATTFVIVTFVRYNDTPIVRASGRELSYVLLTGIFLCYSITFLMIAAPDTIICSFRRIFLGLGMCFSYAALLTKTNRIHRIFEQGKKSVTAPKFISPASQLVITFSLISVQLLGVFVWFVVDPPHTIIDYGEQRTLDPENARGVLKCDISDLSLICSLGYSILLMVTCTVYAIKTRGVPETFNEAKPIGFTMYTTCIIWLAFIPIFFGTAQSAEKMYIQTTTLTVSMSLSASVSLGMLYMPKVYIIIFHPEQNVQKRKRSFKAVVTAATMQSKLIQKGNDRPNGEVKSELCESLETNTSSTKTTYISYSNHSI

The experiment has as its target Metabotropic glutamate receptor 8 (Rattus norvegicus) (UniProt P70579). Briefly: rat mGluR8 modulators via GIRK flux, primary screen, cell-based, thallium flux, HTS (AID 488969). The following applies: HEK293 rat mGluR8, GIRK (G protein-gated inwardly rectifying potassium channel) thallium flux, FluoZin2; at 10 µM; stronger effect = higher value; submaximal glutamate (EC20) added with thallium.
Turning to `S=C(NCCc1ccccc1)Nc1ccc(Cl)cc1Cl`, the z-score is 1.43.
With `Clc1ccc(OCc2cc(-c3ccccc3)no2)cc1Cl` the figure was -0.0469.
With `CN(c1ccc([N+](=O)[O-])cc1C(=O)Nc1ccccc1)C1CCCCC1` the figure was -0.377; with `O=C(N/N=C/c1cccs1)c1cccs1`, 0.0886; with `CC(C)(C)S(=O)(=O)c1ccc(S(=O)(=O)C(C)(C)C)s1`, 2.32.
`O=C(Nc1nc2ccc(F)cc2s1)C1CCCO1` (configuration not stated) registered a z-score of 0.535.
Then `N#Cc1ccc(-n2c(-c3ccccc3)nnc2-c2ccccc2)cc1C#N`, with 0.19.
`O=C(c1cccs1)c1cn(CC(=O)N2CCc3ccccc3C2)c2ccccc12` displayed a z-score of -0.134.
With `Cc1cs/c(=N\N=C\c2cccc([N+](=O)[O-])c2)n1Cc1ccco1` the figure was 5.13 (active).
With `CC(C)C(=O)Nc1nc2c(ncn2C2CC(O)C(CO)O2)c(=O)[nH]1` (configuration not stated) the figure was -0.334; with `COc1cccc(C(=O)Nc2nnc(-c3cccs3)o2)c1`, 0.124.
With `O=C(COC(=O)c1cccc([N+](=O)[O-])c1)NCc1ccc2c(c1)OCO2` the figure was -0.0402; with `CCN(CC)S(=O)(=O)c1ccc(N2CCOCC2)c(NS(=O)(=O)c2ccc(C)cc2)c1`, -0.152; with `O=C(CN1CCOCC1)Nc1ccc(OCc2ccccc2)cc1`, 0.323.
In the case of `CS(=O)(=O)c1ccc2nc(NC(=O)Nc3ccc(Cl)c(Cl)c3)sc2c1`, the z-score is 3.23 (active).
Then `CCOC(=O)c1c(C)[nH]c(=S)c(C#N)c1-c1ccc(OC)cc1`, with 0.501.
`CCNC(=O)CN(CCc1ccccc1)S(=O)(=O)c1ccc(OC)cc1` yielded a z-score of -0.329.
Take `Cc1cccc(N2CCN(C(=O)Cn3sc4nc(C)cc(C)c4c3=O)CC2C)c1` (configuration not stated): the z-score was 0.149.
With `Oc1ccc(-c2n[nH]c(=S)n2Cc2ccco2)cc1` the figure was -0.11; with `O=C(CNC(=O)c1ccccc1)NCC1COc2ccccc2O1` (configuration not stated), 0.11; with `COc1cc(/C=N/NC(=O)c2cc3ccccc3cc2O)ccc1OCCN1CCCCC1`, -0.0725.
Regarding `CCN(CC)C(=O)COc1cc(C)cc2oc(=O)cc(-c3ccccc3)c12`, the z-score is -0.189.
With `CC(=O)Nc1nc(-c2cccs2)cs1` the figure was -0.281; with `CCCCN(C)CCNC(=O)Cn1ncc2c(=O)oc3ccc(C)cc3c21`, -0.464; with `CCOc1cc(CNCCSc2nnnn2C)cc(Br)c1OCc1ccccc1`, 2.3.
In turn, `COc1cccc(/C=N/n2c(=S)n(C)c3cc(C)c(C)cc32)c1OC` had a z-score of 0.276.
With `Cn1nnnc1SCC(=O)NC1CCCCC1` the figure was -0.00615; with `COc1ccc(N2CCN(C(=O)CN(c3ccccc3)S(=O)(=O)c3ccc(OC)cc3)CC2)cc1`, -0.0102.
Take `NC(=O)c1ccccc1OCC(=O)NC12CC3CC(CC(C3)C1)C2`: the z-score was -0.0638.
`Cc1cc(N/C=C\c2nnnn2-c2ccccc2)no1` yielded a z-score of -0.374.
Then `O=C(Nc1ccccc1C(=O)N/N=C/c1ccco1)c1ccccc1`, with 3.37 (active); and `C/C(=N\NC(=S)NCCc1ccccc1)c1cccs1`, with 3.65 (active).
Then `CCOc1[nH]n(-c2ccc(Cl)cc2)c(=O)c1C=Nc1ccc(C)cc1`, with -0.176.
Then `CCCCn1ccnc1C(=O)c1cc(S(=O)(=O)N2CCOCC2)ccc1C`, with -0.0858.
`COCCn1c(=S)[nH]c2cc(C(=O)N3CCC(C(N)=O)(N4CCCCC4)CC3)ccc2c1=O` gave a z-score of -0.286.
With `Cc1cc2cc(C)c3nnc(SCC(=O)N4CCc5ccccc54)n3c2cc1C`, the z-score was -0.31.
With `CC(NC(=O)COc1ccccc1-c1ccccc1)c1ccccc1` (configuration not stated), the z-score was -0.192.
For `Cc1cc(C)cc(NS(=O)(=O)c2ccc(NC(=S)NC(=O)c3ccc(Br)o3)cc2)c1`, the z-score turned out to be 2.18.
`CCOc1cc(-c2conc2N)cc(OCC)c1OCC`: the z-score was 0.888.
With `CCC(C)(C)NC(=O)C(c1ccc(F)cc1)N(Cc1ccco1)C(=O)c1cnccn1` (configuration not stated), the z-score is 3.05 (active).
For the compound `O=C(Nc1cccc2ccccc12)N1CCN(c2ccccc2)CC1`, the z-score was -0.177.
With `Cc1ccc(C)c(NC(=O)/C(C#N)=C/c2ccc(Sc3nncn3C)c([N+](=O)[O-])c2)c1` the figure was -0.0512; with `CC(C)CN1C(=O)NC(NC(=O)c2ccco2)(C(F)(F)F)C1=O` (configuration not stated), 0.0372; with `O=C(Nc1ccccc1)N1CCN(c2ccc(F)cc2)CC1`, 0.147.
`CC(/C=N/NC(=O)c1ccc(Br)cc1)=C\c1ccccc1` came in with a z-score of -1.26.
With `Cc1cc(NC(=O)COc2ccc(Cl)cc2Cl)n(-c2ccccc2)n1` the figure was 12.2 (active); with `Cc1ccc(S(=O)(=O)Nc2cc(C(=O)NCCN3CCCC3)ccc2N2CCCCC2)cc1`, 1.81.
Take `CC(C)CCOP(=O)(c1ccc(N(C)C)cc1)C(O)c1ccccn1` (configuration not stated): the z-score was 5.74 (active).
Then `CCCn1c(=S)[nH]c2cc(C(=O)N3CCc4ccccc43)ccc2c1=O`, with 1.07; and `CCN(CC)S(=O)(=O)c1cc(NC(=O)COC(=O)c2sc3ccccc3c2Cl)ccc1C`, with -0.0136.
`CCCCNC(=S)Nc1cc([N+](=O)[O-])ccc1C` came in with a z-score of 0.706.
Take `O=C(N1CCOCC1)C12CC3CC(C1)CC(C(=O)N1CCOCC1)(C3)C2`: the z-score amounted to 0.153.
With `Cc1cc(C)cc(C(=O)NC(=S)Nc2ccc3c(c2)OCCO3)c1` the figure was -0.353; with `CCOc1ccc2nc(SC3CC(=O)N(c4ccc(C)cc4)C3=O)sc2c1` (configuration not stated), 0.0229; with `Cc1cc(S(=O)(=O)N2CCCC2)ccc1OCC(=O)N1CCOCC1`, 0.0243.
Turning to `O=C1NC(=O)C2(COC(c3cccnc3)OC2)S1` (configuration not stated), the z-score came out at 2.49.
In turn, `O=C(NC(=S)NCCc1ccccc1)c1ccccc1` showed a z-score of 1.9.
With `O=C(NC(=S)Nc1ccccc1)c1csnn1` the figure was 12.4 (active); with `CCOC(=O)N1CCN(CC(=O)Nc2ccc(C)c(Br)c2)CC1`, -0.241; with `CC(C)NC(=S)NN(c1ccccc1)c1ccccc1`, 2.38.
With `S=C(NCc1ccccc1)NCc1ccc2c(c1)OCO2` the figure was 1.86; with `Cc1cccc(NC(=O)c2sc(Cl)nc2C)c1C`, 0.181.
In the case of `C=CCOc1cccc(C2/C(=C(/O)c3ccc(Cl)cc3)C(=O)C(=O)N2CCN2CCOCC2)c1` (configuration not stated), the z-score is -0.349.
Then `O=C(CCCOc1ccc(Cl)cc1Cl)Nc1ccncc1`, with 2.21.
In the case of `COc1cc(OC)cc(-c2cc3nc(C)c(CCC(=O)O)c(=O)n3[nH]2)c1`, the z-score came out at 0.713.
Then `CC(C)(C)n1nc2c(c1NC(=O)c1ccccc1F)CS(=O)C2` (configuration not stated), with -0.492; and `CC1=CC(C)(C)N(C(=O)c2ccccc2)c2ccc(C)cc21`, with -0.576; and `CCN1CCN(C(CNC(=O)c2ccc3c(c2)OCO3)c2cccnc2)CC1` (configuration not stated), with -0.319.
In turn, `Cc1cc(C)cc(C(=O)n2cnnc2N)c1` gave a z-score of -0.0618.
Then `COc1ccc(/C=N/OCC(=O)N(Cc2ccc(OC)cc2)c2ccccc2C(=O)O)cc1`, with -0.615.
`Cc1ccc(NC(=O)COc2ccccc2)c(NC(=O)c2ccccc2C)c1`: the z-score was 0.00484.
With `Cn1ncc(Br)c1C(=O)OCC(=O)Nc1nc(-c2ccccc2)cs1` the figure was -0.654; with `COc1ccc(OC)c(N(CC(=O)Nc2cccnc2)S(=O)(=O)c2ccccc2)c1`, -0.398; with `Cc1sc2ncnc(N=Nc3c(O)[nH]c4ccccc34)c2c1C`, -0.0288.
As for `CCOC(=O)C(C)Sc1nnc(-c2c[nH]c3ccccc23)n1C` (configuration not stated), the z-score was 4.19 (active).
Turning to `Cc1nn(-c2ccccc2)c(Cl)c1C(=O)OC(C)C(=O)Nc1ccc2c(c1)OCO2` (configuration not stated), the z-score is -0.936.
Then `COc1cccc(Nc2cc(C)nc3ccccc23)c1`, with 2.53.
With `N#Cc1ccc(-c2ccc(OCC(O)Cn3nnc4ccccc43)cc2)cc1` (configuration not stated) the figure was -0.106; with `Cc1cc([N+](=O)[O-])c2[nH]c(C(=O)N/N=C/c3ccccc3C(=O)O)c(-c3ccccc3)c2c1`, -0.455; with `CCCOc1cccc(-c2cc(-c3n[nH]c(=S)n3CC)c3ccccc3n2)c1`, 4.22 (active).
On to `N#C/C(=C\c1ccco1)C(=O)NCC1CCCO1` (configuration not stated), for which the z-score was -0.0138.
`Cc1sc2ncnc(SCC(=O)NC3CC3)c2c1C`: the z-score was 0.845.
In the case of `Cc1ccc([N+](=O)[O-])cc1NC(=S)NC(=O)c1cccs1`, the z-score was 2.46.
With `Cc1oc(-c2ccccc2)nc1CC(=O)O` the figure was -0.979; with `Cc1ccc(OS(=O)(=O)c2ccccc2)c(/C=N/N=C2\NC(=O)C(C)S2)c1` (configuration not stated), -0.426.
With `O=C(CN1C2=NCCCN2c2ccccc21)c1ccc(Cl)cc1Cl` the figure was 0.287; with `COc1ccccc1/C=C/C(=O)NC(=S)Nc1ccc(S(=O)(=O)N(C)c2ccccc2)cc1`, 0.119; with `CC(=NC1CC1)c1c(-c2ccccc2)[nH]n(-c2nc3ccccc3s2)c1=O`, -0.25.
With `CCCn1nc([N+](=O)[O-])c(C(C#N)c2nc3ccccc3s2)c(Cl)c1=O` (configuration not stated) the figure was -2.49; with `CCC(C)NC(=O)c1ccccc1NC(=O)Nc1ccccc1` (configuration not stated), 6.32 (active); with `CN1CC2=Cc3ccccc3OC23Oc2ccccc2C=C3C1`, 2.01.
For `CCN(CC)c1ccc2cc(C(C)=O)c(=O)oc2c1`, the z-score was found to be -2.23.
Then `CCOC(=O)c1nnn(CC(=O)Nc2ccccc2OC)c1C(=O)OCC`, with -0.326.
The compound `Cc1ccc(N(CC(=O)NCc2ccco2)S(=O)(=O)c2ccccc2)cc1` came in with a z-score of 0.374.
The compound `CCC/C=N/NC(=O)c1[nH]c2c([N+](=O)[O-])cccc2c1C` gave a z-score of 2.02.
With `COc1ccc(N(CC(=O)NCCC2=CCCCC2)S(C)(=O)=O)cc1OC` the figure was 0.274; with `O=C(CNC(=S)NC(=O)c1ccc(F)cc1)c1ccccc1`, -0.0791; with `Cc1ccc(NC2=C(CC(=O)O)C(c3ccccc3)N(c3ccc(C)cc3)C2=O)cc1` (configuration not stated), -0.426.
Then `CC1(C)Cc2ccccc2-c2nnc(-c3cccnc3)n21`, with 0.241; and `Cn1c(C23CC4CC(CC(C4)C2)C3)n[nH]c1=S`, with 0.216; and `N=c1c2c3c(sc2ncn1Cc1ccccc1)CCCC3`, with 0.187.
As to `CC(=O)c1cc2c(cc1NC(=O)c1cc3nc(C(C)C)cc(C(F)(F)F)n3n1)OCO2`, the z-score was -0.248.
With `Cc1nn(Cc2ccc(Cl)cc2)c(C)c1NC(=O)C1CC=CCC1C(=O)O` (configuration not stated) the figure was -0.0201; with `O=C(NCc1nnc(SCC(=O)N2CCN(c3ccccc3)CC2)o1)c1ccco1`, -0.268.
Then `O=c1[nH]cnc2sc3c(c12)CCN(Cc1ccccc1)C3`, with 0.233.
As for `Cn1c(C(=O)NCCCN2CCOCC2)cc2c(=O)n(C)c3ccccc3c21`, the z-score is 0.0335.
In turn, `O=C(NCc1ccccc1)c1sc(=S)n2c1[nH]c(=O)c1ccccc12` yielded a z-score of -0.316.
Turning to `Fc1cc(Br)ccc1NC(=S)NCCc1ccccc1`, the z-score is 7.09 (active).
For the compound `CN1C(=O)c2oc3ccccc3c(=O)c2C1c1ccccn1` (configuration not stated), the z-score was 8.59 (active).
With `Cc1cc(C)nc(N2CCCC(C(=O)NCCc3ccc(F)cc3)C2)n1` (configuration not stated) the figure was 3.52 (active); with `CCCCn1nc2cc(C(=O)NCCc3ccc(C)cc3)ccc2c1OCC`, -0.356; with `CCOC(=O)c1c(NC(=O)C2CCCN(S(=O)(=O)c3ccccc3)C2)sc2c1CCCC2` (configuration not stated), 0.269.
With `O=C(Nc1ccncc1)Nc1ccccn1`, the z-score was -0.133.
Then `Cc1c(C(=O)Nc2ccccc2)cn2c(nc3ccccc32)c1C#N`, with -0.348; and `COc1ccc2c(c1)c(N=O)c(O)n2C`, with -0.55.
As to `CCC(=O)NC(NC(=S)Nc1c(C)n(C)n(-c2ccccc2)c1=O)C(Cl)(Cl)Cl` (configuration not stated), the z-score was -0.491.
Then `Cc1ccc(NC(=O)c2ccc3nc[nH]c3c2)cc1C`, with 0.551; and `Cc1c(NC(=O)CC(=O)Nc2c(C)n(C)n(-c3ccccc3)c2=O)c(=O)n(-c2ccccc2)n1C`, with -0.0936; and `O=C(NC(NC(=O)c1ccccc1)C(=O)c1ccccc1)c1ccccc1`, with -0.143.
Regarding `COC(=O)Cc1nnc(NC(=O)C(C)C)s1`, the z-score was 0.0291.
Then `Cc1cc(Cl)ccc1NC(=S)NCC(C)C`, with -0.0377.
For `Cc1cccc(NC(=S)NC(=O)c2cccs2)n1`, the z-score is 5.04 (active).

These data come from PubChem BioAssay AID488969 (Vanderbilt High Throughput Screening Facility, 2010).
